Measured values published in PubChem BioAssay (NCI).
This is part of a sample that, as a whole, favours compounds with a hit. Of some 83,000 tested, about 20% had one in any assay.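 How to read the values: 0–100, growth inhibition (40 = 60% inhibited); 0, no net growth; -100 to 0, cell death (-40 = 40% of starting cells died; -100 = all dead).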 Values without a mark were called inactive. Active and inactive are the calls of the source. Rule for the calls: active = growth percent below 10; inactive = the rest.

How the values were obtained:
Assay in all cases: NCI-60 one-dose screen, 48 h (100 = growth as untreated, 0 = no growth, -100 = all killed)
Conditions in all cases: 10 µM
[1] = tested on: NCI-H23 lung
[2] = tested on: NCI-H226 lung
[3] = tested on: NCI-H322M lung
[4] = tested on: HOP-62 NSCLC
[5] = tested on: NCI-H460 lung
[6] = tested on: NCI-H522 lung
[7] = tested on: A549/ATCC NSCLC
[8] = tested on: 786-0 renal
[9] = tested on: HOP-92 NSCLC
[10] = tested on: COLO 205 colon

SMILES: CCCn1c(O)c(N=Nc2nc(-c3cc4ccccc4oc3=O)cs2)c2cc(Br)ccc21
- growth [1]: 94.8%
- growth [2]: 93.9%
- growth [3]: 102%
- growth [4]: 94.8%
- growth [5]: 110%
- growth [6]: 93.4%
- growth [7]: 110%
- growth [8]: 75.1%

SMILES: Clc1ccc2c(N/N=C/c3c[nH]c4ccc(Br)cc34)ccnc2c1
- growth [1]: -85.4% (active)
- growth [2]: -64.4% (active)
- growth [3]: -96.9% (active)
- growth [4]: -59.1% (active)
- growth [5]: 9.83% (active)
- growth [9]: -69.1% (active)
- growth [6]: -66.9% (active)
- growth [7]: 1.71% (active)
- growth [8]: -54.7% (active)
- growth [10]: -44% (active)

SMILES: CCCS(=O)(=O)c1oc(-c2ccc(F)cc2)nc1S(=O)(=O)c1ccc(F)cc1
- growth [1]: -42.1% (active)
- growth [2]: 64.7%
- growth [3]: 89.8%
- growth [4]: 84%
- growth [5]: 61.7%
- growth [9]: -80.6% (active)
- growth [6]: -92.9% (active)
- growth [7]: 82.5%
- growth [8]: -52.2% (active)
- growth [10]: -92.1% (active)

SMILES: O=C(CSc1nnc(-c2c[nH]c3ccccc23)n1-c1ccccc1)Nc1ccc(C(=O)/C=C/c2cccc([N+](=O)[O-])c2)cc1
- growth [1]: 86.2%
- growth [2]: 72.7%
- growth [3]: 100%
- growth [4]: 98.2%
- growth [5]: 99.2%
- growth [9]: 104%
- growth [6]: 82.1%
- growth [7]: 97.2%
- growth [8]: 101%
- growth [10]: 119%

SMILES: CN(C)c1cccc2c(S(=O)(=O)Nc3cccc(-c4csc(NC(=O)CCCCCN5CCN(c6cc7c(cc6F)C(=O)N(C6CCC(=O)NC6=O)C7=O)CC5)n4)c3)cccc12 (stereo unspecified)
- growth [1]: 60.2%
- growth [2]: 72.7%
- growth [3]: 106%
- growth [4]: 88.5%
- growth [5]: 91.4%
- growth [9]: 56.6%
- growth [6]: 85.6%
- growth [7]: 90.3%
- growth [8]: 86.1%
- growth [10]: 104%

SMILES: COc1ccc(-c2nc(S(=O)(=O)c3ccc(C)cc3)c(S(=O)(=O)CC(=O)N(C)Cc3ccccc3)o2)cc1
- growth [1]: 44%
- growth [2]: 78.7%
- growth [3]: 93.1%
- growth [4]: 82.1%
- growth [5]: 82.6%
- growth [9]: 27.2%
- growth [6]: -1.9% (active)
- growth [7]: 84.9%
- growth [8]: 22.2%
- growth [10]: 45.9%

SMILES: CCOC(=O)c1sc(N/N=C(\C)c2ccc3c(c2)Nc2ccccc2S3)nc1C
- growth [1]: 13.9%
- growth [2]: 34.8%
- growth [3]: 45.2%
- growth [4]: 43.7%
- growth [5]: 5.63% (active)
- growth [9]: -9.2% (active)
- growth [6]: 30.9%
- growth [7]: 29.2%
- growth [8]: 33.6%
- growth [10]: -42.2% (active)

SMILES: C/C(=N\N=C\c1ccc(N(C)C)cc1)c1ccc2c(c1)Nc1ccccc1S2
- growth [1]: 31.4%
- growth [2]: 16.8%
- growth [3]: 79.5%
- growth [4]: 62.2%
- growth [5]: 25%
- growth [9]: 59.5%
- growth [6]: 48.5%
- growth [7]: 50.5%
- growth [8]: 67.5%
- growth [10]: 60.4%

SMILES: COc1cc(/C=C/C(=O)c2ccc(NC(=O)CN3C(=O)NC(C)(c4ccccc4)C3=O)cc2)cc(OC)c1OC (stereo unspecified)
- growth [1]: 15.6%
- growth [2]: 1.44% (active)
- growth [3]: 56.5%
- growth [4]: 33.3%
- growth [5]: 2.48% (active)
- growth [9]: 85%
- growth [6]: 32.8%
- growth [7]: 18.5%
- growth [8]: 27.5%
- growth [10]: 11.9%

SMILES: C/C(=C\CSc1ccccc1C(=O)O)CCCC(C)CCCC(C)CCCC(C)C (stereo unspecified)
- growth [1]: 35.5%
- growth [2]: 77.5%
- growth [3]: 65.8%
- growth [4]: 57.6%
- growth [5]: 39.6%
- growth [9]: 71.4%
- growth [6]: 23.3%
- growth [7]: 41.3%
- growth [8]: 67.3%
- growth [10]: 87.8%

SMILES: C=C(C)[C@@H]1CC[C@]2(COP(=O)(OCC)OCC)CC[C@]3(C)[C@H](CC[C@@H]4[C@@](C)(CCCN)[C@H](C(=C)C)CC[C@]43C)[C@@H]12
- growth [1]: 23.3%
- growth [2]: 29%
- growth [3]: 62.1%
- growth [4]: 53.5%
- growth [5]: 8.95% (active)
- growth [9]: 25.2%
- growth [6]: 19.6%
- growth [7]: 21.5%
- growth [8]: 20.4%
- growth [10]: 29.7%

SMILES: Nc1cc(-c2cccc(C(=O)NCc3ccc4c(c3)OCO4)c2)ccn1
- growth [1]: 88%
- growth [2]: 87.3%
- growth [3]: 111%
- growth [4]: 93.6%
- growth [5]: 111%
- growth [9]: 89.4%
- growth [6]: 84.4%
- growth [7]: 99.2%
- growth [8]: 96.7%
- growth [10]: 131%

SMILES: N#Cc1ccc(-c2nn(-c3ccc(C(=O)O)cc3)cc2CNc2cc(Cl)cc(C(F)(F)F)c2)cc1
- growth [1]: -12.8% (active)
- growth [2]: 4.02% (active)
- growth [3]: 36.4%
- growth [4]: 6.03% (active)
- growth [5]: 6.19% (active)
- growth [9]: -26.6% (active)
- growth [6]: 19.5%
- growth [7]: 29.7%
- growth [8]: 11.5%
- growth [10]: 55.7%

SMILES: O=c1nc(-c2ccccc2)cc(-c2cc3ccccc3nc2Cl)[nH]1
- growth [1]: 33.6%
- growth [2]: 35.6%
- growth [3]: 64.4%
- growth [4]: 42.5%
- growth [5]: 2.46% (active)
- growth [9]: 41.8%
- growth [6]: 51.2%
- growth [7]: 68.9%
- growth [8]: -19.8% (active)
- growth [10]: 45%

SMILES: CC(C)Sc1nc(NC2CC2)c(C#N)c(-c2ccccc2)n1
- growth [1]: 75.5%
- growth [2]: 22.4%
- growth [3]: 77.4%
- growth [4]: 33.9%
- growth [5]: 75.1%
- growth [6]: 60.9%
- growth [7]: 48.6%
- growth [8]: 28.5%
